In the supplement of paper PMC10849652:
About 8,800 targets were measured; listed, in parts, are those with a hit and a random draw of the rest. About 0.5% of all pairs of compound and target were hits.

Assays:
Test in all cases: log2 fold change, soluble protein after heating vs DMSO (PISA); higher = thermal stabilisation; K562 lysate, 10 uM; active = over 0.2 and 3.5 SD of the protein, either way, in both replicates (recomputed)
[1] = compound: C#Cc1cccc(Nc2ncnc3cc(OCCOC)c(OCCOC)cc23)c1 [erlotinib]
Outline: (§1)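 Pellets of K562 cells were dounce-homogenised in PBS pH 7.4 with 1 mM MgCl2, and the crude extract was held at 1 mg/mL protein for a 30 min treatment with 10 μM compound. Aliquots were heated for 3 min over 48°C-58°C and pooled before NP-40 was added to 0.5% at 4°C. The supernatant from 21,000xg for 90 min was quantified by TMTpro 16plex LC-MS/MS with channel sums equalised. Values are reported from duplicates as log-two fold change in thermal stability relative to solvent controls.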

[2] = compound: C/C(=N\NC(=O)C1=CC(=CC=C1)S(=O)(=O)N2CCOCC2)/C3=C(C=CC(=C3)Cl)O
Outline: as §1

[3] = compound: C1=CC(=CC=C1C2=NC3=C(N2)C=C(C=C3)C(=O)N)OC4=CC=C(C=C4)Cl
Outline: as §1

[4] = compound: C1=CC2=C(C=CC(=C2)/C=C\3/C(=O)NC(=NCC4=CC=CS4)S3)N=C1
Outline: as §1

[5] = compound: C1=CC2=NC=CN=C2C=C1/C=C/3\C(=O)NC(=O)S3
Outline: as §1

[6] = compound: C1=CC=C(C=C1)C2=NC(=C(N2)C3=CC=NC=C3)C4=CC(=C(C=C4)Cl)O
Outline: as §1

[7] = compound: C1=CC=C2C(=C1)C3=NNC4=CC=CC(=C43)C2=O
Outline: as §1

[8] = compound: C1CCN(C1)C(=O)NC2=CC=CC(=C2)NC3=NC=C(C(=N3)NCCC4=CN=CN4)Br
Outline: as §1

[9] = compound: C1CN(CCC1(CC2=CC=C(C=C2)Cl)N)C3=NC=NC4=C3C=CN4
Outline: as §1

[10] = compound: C1COCCN1CCN2C3=CC=CC=C3N=C2NC(=O)C4=CC(=CC=C4)[N+](=O)[O-] [IRAK-1-4 Inhibitor I]
Outline: as §1

[11] = compound: C=CC(=O)N1CCC[C@@H](n2nc(-c3ccc(Oc4ccccc4)cc3)c3c(N)ncnc32)C1 [ibrutinib]
Outline: as §1

[12] = compound: CC(=O)c1cnc2ccc(-c3cc(Cl)c(O)c(Cl)c3)nc2c1N[C@H]1CC[C@H](CN(C)C)CC1
Outline: as §1

[13] = compound: CC(C)(C)Cn1c(N)nc2ccc(-c3[nH]c(C(C)(C)C)nc3-c3ccc(F)cc3)nc21 [ralimetinib]
Outline: as §1

[14] = compound: CC(C)(O)CC(=O)NCCn1ccc2ncnc(Nc3ccc(Oc4cccc(C(F)(F)F)c4)c(Cl)c3)c21
Outline: as §1

[15] = compound: CC(C)C1=C2N=C(C=C(N2N=C1)NCC3=CC=CC=C3)NCCCCCCN
Outline: as §1

[16] = compound: CC1=C(C(CC(=O)N1)C2=CC=C(C=C2)C(F)(F)F)C(=O)NC3=C(C=C4C(=C3)C=NN4)F
Outline: as §1

[17] = compound: CC1=C(C2=C(C=C1)C(=O)C3=CC=CC=C3N2CCCN)C
Outline: as §1

[18] = compound: CC1=C(C=C(C=C1)NC(=O)C2=CC(=CC=C2)C(C)(C)C#N)NC3=CC4=C(C=C3)N=CN(C4=O)C
Outline: as §1

[19] = compound: CC1=C(C=C(C=C1)NC(=O)C2=CC(=CC=C2)N(C)C)NC(=O)C3=CC=C(C=C3)O
Outline: as §1

[20] = compound: CC1=CC=C(C=C1)SC2=C3C=C(SC3=CN=C2)C(=O)N
Outline: as §1

Measured: log2 fold change

POLR2F (UniProt P61218)
inactive: [1] -0.05 | [2] -0.272 | [3] 0.069 | [4] -0.091 | [5] 0.033 | [6] 0.076 | [7] 0.01 | [8] 0.101 | [9] 0.019 | [10] -0.052 | [11] 0.02 | [12] 0.051 | [13] -0.238 | [14] -0.059 | [15] -0.11 | [16] -0.039 | [17] 0.096 | [18] 0.009 | [19] -0.157 | [20] 0.009

PCLAF (UniProt Q15004)
Sequence of UniProt Q15004 (Q15004 whole entry, looked up): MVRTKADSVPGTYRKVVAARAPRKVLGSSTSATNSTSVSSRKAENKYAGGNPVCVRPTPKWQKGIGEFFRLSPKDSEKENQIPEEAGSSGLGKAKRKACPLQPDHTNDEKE
inactive: [1] 0 | [2] -0.026 | [3] 0.057 | [4] -0.006 | [5] -0.059 | [6] -0.015 | [7] 0.012 | [8] 0.037 | [9] -0.052 | [10] 0.016 | [11] 0.025 | [13] 0.035 | [14] -0.014 | [15] -0.011 | [16] 0.003 | [17] -0.041 | [18] 0.034 | [19] -0.005

PPP1R12B isoform 6 (UniProt O60237)
inactive: [1] -0.081 | [2] 0.025 | [3] -0.103 | [4] -0.08 | [5] 0.057 | [6] -0.053 | [7] -0.07 | [8] -0.123 | [9] 0.037 | [10] 0.153 | [11] 0.019 | [12] -0.112 | [13] 0.01 | [14] -0.251 | [15] 0.095 | [17] 0.106 | [18] 0.142 | [19] -0.012 | [20] -0.194

PRPF6 (UniProt O94906)
Sequence of UniProt O94906 (O94906 whole entry, looked up): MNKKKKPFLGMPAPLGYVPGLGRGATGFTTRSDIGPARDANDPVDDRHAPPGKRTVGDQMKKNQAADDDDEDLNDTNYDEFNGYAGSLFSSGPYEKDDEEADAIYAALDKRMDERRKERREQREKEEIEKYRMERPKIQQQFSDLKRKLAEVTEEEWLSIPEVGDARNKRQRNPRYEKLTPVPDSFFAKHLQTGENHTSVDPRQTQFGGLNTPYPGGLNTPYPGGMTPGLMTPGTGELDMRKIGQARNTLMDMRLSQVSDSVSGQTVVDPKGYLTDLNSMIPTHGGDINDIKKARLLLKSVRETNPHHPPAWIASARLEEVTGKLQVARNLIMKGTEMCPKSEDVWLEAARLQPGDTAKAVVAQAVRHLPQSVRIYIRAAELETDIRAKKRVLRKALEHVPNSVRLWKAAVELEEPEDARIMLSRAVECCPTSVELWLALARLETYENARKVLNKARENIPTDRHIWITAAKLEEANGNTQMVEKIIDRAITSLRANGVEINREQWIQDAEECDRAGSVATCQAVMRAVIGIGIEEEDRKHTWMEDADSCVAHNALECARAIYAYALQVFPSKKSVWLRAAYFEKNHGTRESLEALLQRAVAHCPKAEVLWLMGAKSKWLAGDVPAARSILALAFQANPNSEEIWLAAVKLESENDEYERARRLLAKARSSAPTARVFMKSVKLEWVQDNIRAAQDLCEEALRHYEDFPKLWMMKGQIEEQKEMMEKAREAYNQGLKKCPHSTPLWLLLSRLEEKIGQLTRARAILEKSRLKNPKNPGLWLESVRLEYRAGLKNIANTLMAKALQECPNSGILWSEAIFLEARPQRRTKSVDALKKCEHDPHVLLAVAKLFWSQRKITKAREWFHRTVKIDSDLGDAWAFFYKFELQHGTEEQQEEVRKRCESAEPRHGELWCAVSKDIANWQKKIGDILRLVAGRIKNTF
inactive: [1] 0.018 | [2] 0.038 | [3] -0.003 | [4] -0.035 | [5] 0.001 | [6] 0.037 | [7] -0.018 | [8] -0.056 | [9] -0.032 | [10] -0.046 | [11] 0 | [12] 0 | [13] 0.038 | [14] 0.022 | [15] 0.005 | [16] -0.008 | [17] 0.001 | [18] -0.022 | [19] 0.053 | [20] 0.007

PPP4R2 (UniProt Q9NY27)
inactive: [1] 0.004 | [2] -0.007 | [3] 0.025 | [4] 0.063 | [5] -0.029 | [6] -0.02 | [7] 0.013 | [8] 0.004 | [9] 0.004 | [10] 0.012 | [11] -0.012 | [12] -0.007 | [13] -0.015 | [14] -0.058 | [15] 0.003 | [16] 0 | [17] 0 | [18] -0.007 | [19] 0.003 | [20] -0.019

PRIMPOL (UniProt Q96LW4)
inactive: [1] -0.063 | [2] 0.007 | [3] -0.02 | [4] -0.025 | [5] 0.076 | [6] -0.013 | [7] 0.019 | [8] 0.009 | [9] -0.046 | [10] 0.059 | [11] 0.062 | [13] 0.055 | [14] -0.027 | [15] 0.048 | [16] -0.055 | [17] -0.034 | [18] 0.078 | [19] 0.049

PTK2 isoform 2 (UniProt Q05397)
Sequence of UniProt Q05397 (Q05397 whole entry, looked up): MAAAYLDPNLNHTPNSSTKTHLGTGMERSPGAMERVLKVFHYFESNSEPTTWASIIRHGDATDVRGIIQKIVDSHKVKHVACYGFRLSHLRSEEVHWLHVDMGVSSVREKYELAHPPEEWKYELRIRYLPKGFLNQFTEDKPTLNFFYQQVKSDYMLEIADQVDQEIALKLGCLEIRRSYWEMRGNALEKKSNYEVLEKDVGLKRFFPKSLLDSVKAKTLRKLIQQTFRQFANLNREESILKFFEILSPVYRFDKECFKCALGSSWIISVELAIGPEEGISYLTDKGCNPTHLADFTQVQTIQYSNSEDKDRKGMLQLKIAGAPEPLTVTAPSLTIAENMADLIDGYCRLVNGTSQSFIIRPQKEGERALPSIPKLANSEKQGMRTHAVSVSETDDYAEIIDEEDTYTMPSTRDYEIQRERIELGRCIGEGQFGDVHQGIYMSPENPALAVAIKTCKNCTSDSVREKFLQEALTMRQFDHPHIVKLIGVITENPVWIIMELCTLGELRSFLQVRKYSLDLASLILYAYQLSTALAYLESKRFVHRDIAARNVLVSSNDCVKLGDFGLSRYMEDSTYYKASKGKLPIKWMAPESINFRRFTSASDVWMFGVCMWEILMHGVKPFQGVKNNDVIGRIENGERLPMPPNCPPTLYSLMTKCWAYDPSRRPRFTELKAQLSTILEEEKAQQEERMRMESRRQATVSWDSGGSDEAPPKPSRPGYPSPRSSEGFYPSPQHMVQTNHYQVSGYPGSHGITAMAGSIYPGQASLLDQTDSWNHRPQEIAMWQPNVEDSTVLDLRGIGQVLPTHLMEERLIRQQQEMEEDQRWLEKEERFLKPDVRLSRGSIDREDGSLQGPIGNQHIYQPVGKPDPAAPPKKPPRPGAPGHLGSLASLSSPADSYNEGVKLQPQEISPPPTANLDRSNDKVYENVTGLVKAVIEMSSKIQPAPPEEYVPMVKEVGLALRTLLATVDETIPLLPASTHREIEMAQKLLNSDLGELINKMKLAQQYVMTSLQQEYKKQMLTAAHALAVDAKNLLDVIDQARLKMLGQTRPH
inactive: [1] 0.002 | [3] 0.006 | [5] -0.114 | [8] 0.193 | [9] -0.016 | [11] 0.173 | [12] -0.047 | [15] -0.002 | [17] -0.138 | [20] -0.053

PLXND1 (UniProt Q9Y4D7)
Sequence of UniProt Q9Y4D7 (Q9Y4D7 whole entry, looked up): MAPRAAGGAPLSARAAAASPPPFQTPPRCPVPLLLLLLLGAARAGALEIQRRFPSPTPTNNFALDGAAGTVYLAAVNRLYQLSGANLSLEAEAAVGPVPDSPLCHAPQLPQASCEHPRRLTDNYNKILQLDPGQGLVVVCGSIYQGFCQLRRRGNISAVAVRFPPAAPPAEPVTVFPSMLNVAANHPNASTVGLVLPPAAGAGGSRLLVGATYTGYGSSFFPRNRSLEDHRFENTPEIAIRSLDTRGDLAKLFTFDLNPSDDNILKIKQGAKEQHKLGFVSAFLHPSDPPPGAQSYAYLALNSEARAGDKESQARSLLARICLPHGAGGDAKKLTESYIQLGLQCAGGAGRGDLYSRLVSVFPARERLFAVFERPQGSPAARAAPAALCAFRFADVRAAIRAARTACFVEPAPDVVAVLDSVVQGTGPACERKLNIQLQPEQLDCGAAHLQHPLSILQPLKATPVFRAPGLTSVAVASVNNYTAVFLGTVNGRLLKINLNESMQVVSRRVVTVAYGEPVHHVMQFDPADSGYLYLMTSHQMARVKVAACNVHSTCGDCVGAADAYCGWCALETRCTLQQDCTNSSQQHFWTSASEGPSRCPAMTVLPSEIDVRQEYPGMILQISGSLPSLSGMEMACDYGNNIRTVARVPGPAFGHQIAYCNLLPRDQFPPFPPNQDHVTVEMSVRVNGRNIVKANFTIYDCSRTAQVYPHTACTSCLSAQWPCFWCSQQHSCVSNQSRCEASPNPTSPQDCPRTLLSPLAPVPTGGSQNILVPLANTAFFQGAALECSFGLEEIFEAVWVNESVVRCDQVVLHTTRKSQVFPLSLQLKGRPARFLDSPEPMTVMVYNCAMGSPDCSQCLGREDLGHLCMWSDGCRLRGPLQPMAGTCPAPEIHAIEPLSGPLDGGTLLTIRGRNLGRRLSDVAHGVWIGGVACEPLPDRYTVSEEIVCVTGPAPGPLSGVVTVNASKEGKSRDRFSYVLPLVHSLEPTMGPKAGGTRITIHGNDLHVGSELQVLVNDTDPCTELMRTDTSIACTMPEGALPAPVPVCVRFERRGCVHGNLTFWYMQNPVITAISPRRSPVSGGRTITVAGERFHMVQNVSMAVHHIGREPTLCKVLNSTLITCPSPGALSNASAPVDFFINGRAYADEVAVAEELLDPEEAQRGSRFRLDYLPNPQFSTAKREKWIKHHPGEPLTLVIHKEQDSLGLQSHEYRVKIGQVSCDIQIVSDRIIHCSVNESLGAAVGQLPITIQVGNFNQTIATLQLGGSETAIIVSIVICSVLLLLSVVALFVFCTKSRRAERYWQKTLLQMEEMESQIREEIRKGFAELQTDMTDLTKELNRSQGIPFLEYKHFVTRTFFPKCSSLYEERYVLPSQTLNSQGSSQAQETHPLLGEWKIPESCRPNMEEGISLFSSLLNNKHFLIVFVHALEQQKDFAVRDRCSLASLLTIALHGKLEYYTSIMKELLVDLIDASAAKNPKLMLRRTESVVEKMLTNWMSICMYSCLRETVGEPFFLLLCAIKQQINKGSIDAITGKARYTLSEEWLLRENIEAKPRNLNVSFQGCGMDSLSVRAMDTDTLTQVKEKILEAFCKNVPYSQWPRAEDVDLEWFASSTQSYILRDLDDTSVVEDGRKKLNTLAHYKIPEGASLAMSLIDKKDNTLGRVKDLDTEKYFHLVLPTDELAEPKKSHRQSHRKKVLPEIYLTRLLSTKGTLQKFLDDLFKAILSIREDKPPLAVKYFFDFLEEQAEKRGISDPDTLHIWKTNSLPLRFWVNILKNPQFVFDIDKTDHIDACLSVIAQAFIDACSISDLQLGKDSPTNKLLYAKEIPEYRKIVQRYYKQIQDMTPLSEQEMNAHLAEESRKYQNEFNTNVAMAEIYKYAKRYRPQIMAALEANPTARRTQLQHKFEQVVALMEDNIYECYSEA
inactive: [1] -0.067 | [3] 0.073 | [5] -0.048 | [6] -0.016 | [10] -0.032 | [11] 0.138 | [13] -0.081 | [14] -0.07 | [15] 0.046 | [16] -0.023 | [17] 0.112 | [18] -0.033 | [19] 0.218

PIP5K1A (UniProt Q99755)
inactive: [1] 0.036 | [3] -0.14 | [5] 0.022 | [6] -0.062 | [10] -0.195 | [11] 0.012 | [12] 0.201 | [13] -0.053 | [14] 0.001 | [15] 0 | [16] 0.056 | [17] -0.127 | [18] 0.105 | [19] 0.02 | [20] -0.053

PMS1 (UniProt P54277)
inactive: [1] -0.024 | [2] 0.012 | [3] 0.041 | [4] -0.002 | [5] 0.106 | [6] 0.03 | [7] -0.094 | [8] -0.002 | [9] 0.016 | [10] -0.027 | [11] 0 | [13] -0.015 | [14] -0.021 | [15] 0.025 | [16] -0.052 | [17] 0.022 | [18] -0.02 | [19] 0.009

PIAS2 (UniProt O75928)
inactive: [1] 0.043 | [2] -0.277 | [3] 0.035 | [4] 0 | [6] 0.019 | [7] 0.039 | [8] 0.037 | [9] -0.002 | [10] 0.053 | [13] 0.019 | [14] 0.006 | [15] -0.017 | [16] 0.039 | [17] 0.052 | [18] -0.001 | [19] -0.002

PHC1 (UniProt P78364)
active: [18] 0.443
inactive: [2] 0.032 | [4] -0.004 | [5] -0.075 | [7] -0.051 | [8] 0.021 | [9] -0.01 | [11] 0.027 | [16] 0.044 | [17] -0.117

PDIA4, A0A499FI48
inactive: [17] -0.017 | [18] -0.066

PFN1 (UniProt I3L3D5)
inactive: [5] 0.054 | [6] 0.045 | [8] 0.009 | [9] 0.03 | [10] 0.005 | [11] -0.045 | [12] -0.053 | [13] 0.045 | [14] -0.033 | [16] -0.013 | [19] 0 | [20] 0.031

PPP2R5C isoform 2 (UniProt Q13362)
Sequence of UniProt Q13362 (Q13362 whole entry, looked up): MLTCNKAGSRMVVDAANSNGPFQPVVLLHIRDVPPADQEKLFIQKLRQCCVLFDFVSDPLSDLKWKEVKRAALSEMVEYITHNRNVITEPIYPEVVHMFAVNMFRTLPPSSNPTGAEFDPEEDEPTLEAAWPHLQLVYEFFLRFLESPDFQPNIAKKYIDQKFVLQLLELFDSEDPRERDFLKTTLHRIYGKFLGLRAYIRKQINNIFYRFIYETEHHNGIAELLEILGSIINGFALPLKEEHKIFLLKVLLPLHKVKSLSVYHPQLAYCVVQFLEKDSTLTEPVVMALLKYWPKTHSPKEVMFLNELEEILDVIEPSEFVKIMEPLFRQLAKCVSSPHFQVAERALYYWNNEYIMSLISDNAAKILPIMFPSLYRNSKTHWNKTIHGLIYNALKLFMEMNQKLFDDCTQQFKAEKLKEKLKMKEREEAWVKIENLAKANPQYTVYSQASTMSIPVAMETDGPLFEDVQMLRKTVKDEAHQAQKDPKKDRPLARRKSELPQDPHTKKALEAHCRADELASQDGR
inactive: [1] 0.003 | [2] 0.044 | [3] 0.024 | [4] -0.046 | [5] 0.186 | [6] 0.024 | [7] 0.013 | [10] 0.052 | [11] -0.145 | [13] -0.016 | [14] -0.02 | [15] 0.02 | [16] -0.012 | [17] 0 | [18] -0.155 | [19] 0.08

PHF14 (UniProt O94880)
inactive: [2] 0.032 | [4] -0.01 | [5] -0.06 | [6] -0.086 | [7] 0.045 | [8] -0.423 | [9] 0.432 | [10] 0.035 | [11] -0.014 | [12] 0.03 | [13] -0.024 | [14] -0.055 | [17] -0.003 | [19] -0.042 | [20] -0.128
active: [16] 0.454

PPP1R14C (UniProt Q8TAE6)
Sequence of UniProt Q8TAE6 (Q8TAE6 whole entry, looked up): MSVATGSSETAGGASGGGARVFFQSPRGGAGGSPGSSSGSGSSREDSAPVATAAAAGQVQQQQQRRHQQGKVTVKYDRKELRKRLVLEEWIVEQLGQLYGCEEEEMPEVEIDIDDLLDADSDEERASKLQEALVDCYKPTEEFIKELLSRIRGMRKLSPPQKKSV
inactive: [2] 0.018 | [4] -0.092 | [5] -0.05 | [6] 0.001 | [7] 0.021 | [8] 0.052 | [9] -0.02 | [10] -0.014 | [11] 0.067 | [12] 0.007 | [13] 0.057 | [14] 0.042 | [16] -0.028 | [17] -0.097 | [19] -0.123 | [20] 0.068

PCBP2 (UniProt F8VRH0)
inactive: [1] 0.084 | [3] -0.182 | [6] -0.092 | [10] 0.11 | [12] -0.014 | [13] 0.087 | [14] -0.033 | [15] 0.051 | [16] 0.129 | [18] 0.017 | [19] 0.012 | [20] 0.027
